Measured values reported in PubChem BioAssay (NCI).
Where “and” joins values, the source holds several entries; their conditions need not be identical. Equal values may be shown once. About 83,000 compounds went through this panel and 20% of them were active in at least one assay; those are over-represented in the sample as a whole.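 The test compound was applied at a single concentration to cells in 96-well plates for 48 hours, and percent growth was recorded.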 Calls of active or inactive are those of the source.

These compounds were tested on TK-10 renal (assay: NCI-60 one-dose screen, 48 h (100 = growth as untreated, 0 = no growth, -100 = all killed)). Conditions: 10 µM.
Description: Growth inhibition of the TK-10 human tumor cell line is measured as a screen for anti-cancer activity. Cells are grown in 96 well plates and exposed to the test compound for 48 hours. Compounds are tested at a single concentration, which is 10^-5 M for most compounds. The reported endpoint is percent growth (GI% or GIPRCNT), where numbers from 0 - 100% represent growth inhibition, and numbers from -100% - 0 represent cell death. For example, a value of 40 represents 60% growth inhibition. A value of 0 means no net growth occurred over the course of the experiment. A value of -40 indicates 40% of cells at the beginning of the experiment died by the end of the experiment. A value of -100 means all cells are dead at the end of the experiment.
NCI-60 Human Tumor Cell Lines Screen was performed using the standard one-dose NCI protocol, which is described in more detail at https://dtp.cancer.gov/discovery_development/nci-60/default.htm.
Compounds with GIPRCNT values below 10 were considered active. Activity score was based on GIPRCNT using the following formula: […]
Score is 0 for GIPRCNT values of 100 or above, 50 for GIPRCNT values of 0, and 100 for GIPRCNT values of -100.

| SMILES | growth |
| --- | --- |
| CC1CCC2(OC1)OC1C(O)C3C4CCC5CC(OC6OC(CO)C(OC7OC(CO)C(O)C(OC8OCC(O)C(O)C8O)C7OC7OC(CO)C(O)C(OC8OC(CO)C(O)C(O)C8O)C7O)C(O)C6O)C(O)CC5(C)C4CCC3(C)C1C2C (stereo not given) | -27.4% (active) |

Same assay, conditions: 10 µM unless noted

| SMILES | growth |
| --- | --- |
| COC(=O)C1C(O)C(C)C(O)C(C)/C=C\C=C(C)C(=O)Nc2c(C)c(OC(C)=O)c3c(c2O)C(=O)C(C)=C2OCOC(=C23)C(C)=CC(C)(O)C(O)C(C)C1O (stereo not given) | 107% (inactive) |
| C/C(=C\c1ccc(Cl)c(Cl)c1)[N+](=O)[O-] | 4.82% (active) and 91.4% (inactive) |
| COC12c3c(C)cc(O)c4c(=O)occ(c34)C(=O)C1C13COC(=O)c4c(O)cc(C)c(c41)C(=O)C2C3OC(C)=O (stereo not given) | 110% (inactive) |
| COc1ccc2c(ccc3oc([N+](=O)[O-])cc32)c1 | -15% (active) |
| O=S(=O)(F)c1ccc(Cl)cc1 | 107% (inactive) |
| C[C@]12CC[C@H]3[C@@H](CCC4=CC(=O)CC[C@@H]43)[C@@H]1CC[C@@H]2OC(=O)N(CCCl)N=O | 87.6% (inactive) |
| CCOC(=O)c1[nH]cnc1/N=N/N(C)N | 99.8% [100 µM] (inactive) and -100% [100 µM] (active) |
| NNc1ccccc1 | 42.3% (inactive) |
| Cc1ccc(NC(=O)CBr)cc1 | 110% (inactive) |
| O=C(CBr)Nc1ccccc1 | 87.4% (inactive) |
| COc1cc([C@@H]2c3cc4c(c(O)c3C[C@H]3COC(=O)[C@@H]32)OCO4)cc(OC)c1OC | 38.8% (inactive) |
| COc1cc2c3cc1Oc1c(OC)c(OC)cc4c1C(Cc1ccc(cc1)Oc1cc(ccc1O)CC3N(C)CC2)N(C)CC4 (stereo not given) | 48% [100 µM] (inactive) and -100% [100 µM] (active) |
| O=C(CBr)Nc1ccc(Cl)cc1 | 111% (inactive) |
| O=C(O)c1cc(Cc2ccc(O)c(C(=O)O)c2)ccc1O (tested in a mixture with another compound) | 93% (inactive) |
| CC(=O)[O][Hg][c]1c(C)c(C)cc(C)c1C | -82.6% (active) |
| O=C1CCC(=O)N1SC(Cl)(Cl)Cl | 99.2% (inactive) |
| Cc1ccc(C(=O)C2C(c3ccccc3)N2C2CCCCC2)cc1 (stereo not given) | 137% (inactive) and 108% (inactive) |
| CC/C(=C/c1ccc(OC)cc1OC)[N+](=O)[O-] | 11.1% (inactive) |
| COc1ccccc1/C=C/[N+](=O)[O-] | 72.9% (inactive) |

| SMILES | growth |
| --- | --- |
| COC1CC2C=C(C)/C=C/C=C/C(=O)NC(c3ccccc3)C/C=C/CCC(O)CC(=O)C2=C1O (stereo not given) | -59.9% (active) |
| [O-][n+]1ccccc1S | 37.2% (inactive) |
| [Cl][Hg][c]1ccc(Cl)s1 | 30.9% (inactive) |
| C=NCC#N | 100% (inactive) and 90% (inactive) |
| C[C@H]1CC[C@@]2(NC1)O[C@H]1C[C@H]3[C@@H]4CC[C@H]5C[C@@H](O)CC[C@]5(C)[C@H]4CC[C@]3(C)[C@H]1[C@@H]2C | 25.1% [100 µM] (inactive) and -60.4% [100 µM] (active) |
| Oc1c(Cl)cc(Cl)c2ccccc12.[Cu+2] | 119% (inactive) |
| CCOP(=O)(OCC)/C(C#N)=C/c1ccc(Br)cc1 | 104% (inactive) |
| Cn1c(O)c(N=O)c(=O)n(C)c1=O | 102% (inactive) and 105% (inactive) |
| Cc1cc([N+](=O)[O-])c2ccccc2[n+]1[O-] | -31.3% (active) and -29.9% (active) |
| COc1ccc(/C=C(\C)[N+](=O)[O-])cc1OC | -69.2% (active) |
| CC(C)C1(NC(=O)C2CC3c4cccc5[nH]cc(c45)CC3N(C)C2)OC2(O)C3CCCN3C(=O)C(Cc3ccccc3)N2C1=O (stereo not given) | 123% (inactive) |
| O=[P+](O)c1ccccc1 | 117% (inactive) |
| COc1cc(/C=C/[N+](=O)[O-])cc(OC)c1OC | -11% (active) |
| O=[N+]([O-])c1ccc(N2CCOCC2)c2c1no[n+]2[O-] | -0.265% (active) |
| O=C1C=Cc2ccccc2C1=O | 87.9% (inactive) |
| O=[N+]([O-])c1ccc(Br)c([N+](=O)[O-])c1 | 102% (inactive) |
| COS(=O)(=O)c1ccccc1 | 104% (inactive) |
| [Cl][Sn]([c]1ccccc1)([c]1ccccc1)[c]1ccccc1 | -92.7% (active) |
| S=C=NCCc1ccccc1 | 78.9% (inactive) |

Same assay, conditions: 100 µM

| SMILES | growth |
| --- | --- |
| CC1CCC2(OC1)OC1C(O)C3C4CCC5CC(OC6OC(CO)C(OC7OC(CO)C(O)C(OC8OCC(O)C(O)C8O)C7OC7OC(CO)C(O)C(OC8OC(CO)C(O)C(O)C8O)C7O)C(O)C6O)C(O)CC5(C)C4CCC3(C)C1C2C (stereo not given) | -99% (active) and -94% (active) |
